The list is not random: actives were taken first. Their share in the collection is about 2.9%.
LYPLA2 inh: blocks human lysophospholipase 2, a PME1 counter-screen; O95372; recombinant LYPLA2, FP-Rh probe fluorescence polarization; inhibition, % at 5.9 µM; hit rate 0.38% among 320,000; AID 2177;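 active = inhibition above the screen-wide mean plus 3 SD, limit set per campaign, cut at about 26% in these data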
Target sequence (O95372 whole entry, looked up): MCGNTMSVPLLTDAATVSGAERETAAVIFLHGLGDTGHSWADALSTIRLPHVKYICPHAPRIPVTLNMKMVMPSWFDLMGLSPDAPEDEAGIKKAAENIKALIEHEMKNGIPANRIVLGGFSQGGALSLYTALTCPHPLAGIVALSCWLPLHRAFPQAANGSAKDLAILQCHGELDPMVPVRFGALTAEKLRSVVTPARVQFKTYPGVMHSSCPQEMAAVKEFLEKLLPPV
PAFAH1B2 inh: inhibitors of human PAFAH1B2 | hit rate 1.2% among 340,000 | inhibition, % at 3.39 µM | AID 492953 | recombinant PAFAH1B2, FP-rhodamine activity probe, fluorescence polarization;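 active = inhibition above the mean of all tested compounds plus 3 SD, cut at about 24% in these data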
PAFAH2 inh: inhibitors of human PAFAH2; inhibition, % at 3.39 µM; hit rate 0.99% among 340,000; recombinant PAFAH2, FP-rhodamine activity probe, fluorescence polarization;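 active = inhibition above the mean over all tested compounds plus 3 SD, cut at about 30% in these data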;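 also: inhibitors block probe labeling of enzyme so polarization drops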
pPAFAH inh: pPAFAH (human) enzyme inhibition; Q13093; recombinant pPAFAH, FP-rhodamine probe fluorescence polarization; inhibition, % at 3.39 µM; hit rate 1.5% among 330,000; AID 463082;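 active = inhibition above the mean inhibition across the screen plus 3 SD, cut at about 25% in these data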;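 also: inhibitors block binding of the rhodamine activity-based probe so polarization drops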
Target sequence (Q13093 whole entry, looked up): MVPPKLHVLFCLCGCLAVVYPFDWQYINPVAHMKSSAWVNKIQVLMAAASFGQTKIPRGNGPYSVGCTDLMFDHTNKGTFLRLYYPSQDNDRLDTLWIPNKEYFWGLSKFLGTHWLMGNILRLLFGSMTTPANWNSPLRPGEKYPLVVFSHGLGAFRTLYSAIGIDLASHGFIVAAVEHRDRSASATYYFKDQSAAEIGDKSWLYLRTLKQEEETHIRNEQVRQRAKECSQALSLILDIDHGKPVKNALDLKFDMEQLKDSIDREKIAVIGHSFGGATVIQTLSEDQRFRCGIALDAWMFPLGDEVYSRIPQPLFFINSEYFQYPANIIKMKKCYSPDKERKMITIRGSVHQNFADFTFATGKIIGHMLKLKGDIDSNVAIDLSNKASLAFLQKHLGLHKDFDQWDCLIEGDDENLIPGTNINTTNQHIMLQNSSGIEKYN
LYPLA1 inh: LYPLA1 (human) inhibition in PME1 counter-screen; recombinant LYPLA1, FP-Rh probe fluorescence polarization; O75608; inhibition, % at 5.9 µM; hit rate 0.16% among 320,000;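 active = inhibition above the mean of all tested compounds plus 3 SD, set per campaign, cut at about 14% in these data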;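 also: inhibitors block serine hydrolase probe labeling of LYPLA1 so polarization falls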
PAFAH1B3 inh: PAFAH1B3 (human) inhibition | recombinant PAFAH1B3, FP-rhodamine probe, fluorescence polarization | inhibition, % at 3.39 µM | hit rate 0.28% among 340,000 | Q15102 | AID 492972;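 active = inhibition above the screen-wide average of all tested compounds plus 3 SD, cut at about 25% in these data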
pPAFAH confirm: confirmation of human plasma PAF acetylhydrolase (pPAFAH) inhibitors. hit rate 72% among 2,300. recombinant pPAFAH, FP-Rh probe fluorescence polarization. inhibition, % at 3.39 µM. shares compounds with pPAFAH inh. AID 463230;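 active = mean inhibition of the triplicate above the hit cutoff set for the earlier primary screen, cut at about 25% in these data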
PAFAH2 confirm: PAFAH2 (human) inhibition, confirmed. shares compounds with PAFAH2 inh. recombinant PAFAH2, FP-rhodamine activity probe, fluorescence polarization. inhibition, % at 3.39 µM. hit rate 65% among 2,300. AID 493030;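 active = mean inhibition over three repeats above a set limit taken from the earlier primary screen, cut at about 30% in these data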;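 also: inhibitor blocks binding of rhodamine activity probe so polarization falls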
Numbers stand for hits; 0 = inactive; - = not tested or not shown; ! = a repeat was not active.

SMILES	LYPLA2 inh	PAFAH1B2 inh	PAFAH2 inh	pPAFAH inh	LYPLA1 inh	PAFAH1B3 inh	pPAFAH confirm	others
O=C(COC(=O)Cc1ccccc1)Nc1cccnc1Cl	0	0	0	0	0	0	-
CC1=CC(=O)NP(=O)(Oc2ccc3ccccc3c2)N1 (stereo not given)	0	0	44.9	0	0	0	-	PAFAH2 confirm=0
NS(=O)(=O)c1ccc(N=Nc2c(O)[nH]c(=S)[nH]c2=O)cc1	0	0	0	0	0	0	-
O=C1NC(=O)C(=Cc2cc3c(cc2[N+](=O)[O-])OCO3)C(=O)N1	0	0	0	0	0	0	-
Cc1ccc(N2C(=O)NC(=O)/C(=C\c3cccn3C(C)(C)C)C2=O)cc1	0	0	43.0	0	0	0	-	PAFAH2 confirm=0
FC(F)(F)c1ccc2c(c1)N(CCCN1CCN(CCCl)CC1)c1ccccc1S2	0	0	0	37.7	0	0	31.0
COc1ccc(CC(C)Nc2cccc(F)c2)cc1 (stereo not given)	0	0	0	0	0	0	-
CSc1ccccc1C(=O)C1CCCN(Cc2cccc(C)n2)C1 (stereo not given)	0	0	0	0	0	0	-
CN(C)C1C(=O)C(C(N)=O)=C(O)C2(O)C(=O)C3=C(O)c4c(O)cccc4C(C)(O)C3CC12 (stereo not given)	0	0	0	36.0	0	0	0
Cc1cc(C)c(NC2=NCCCS2)c(C)c1	0	0	0	0	0	0	-
N/C(=N\N=C/c1ccc(-c2ccc(O)c(C(=O)O)c2)o1)N[N+](=O)[O-]	0	0	0	49.8	0	30.3	35.2
O=c1[nH]c(=S)n(C2CC2)c(O)c1/C=N/Nc1ccccc1	0	0	0	0	0	0	-
CCC(C)n1c(O)c(/C=N/Nc2ccccc2)c(=O)[nH]c1=S (stereo not given)	0	0	40.1	0	0	0	-	PAFAH2 confirm=0
Cc1ccc2c(c1Cl)NC(C(=O)O)C1CC(Sc3ccccc3[N+](=O)[O-])C(Cl)C21 (stereo not given)	0	0	42.9	49.0	0	0	42.2
C=CC[C@@H](CC/C=C/C=C/CC/C=C\[C@@H]1CSC([C@@H]2C[C@@H]2C)=N1)OC	-	0	0	0	-	0	-
COC(=O)C(O)(c1ccc(NC(=O)c2ccccc2)cc1)C(F)(F)F (stereo not given)	0	0	0	0	0	0	-
O=[N+]([O-])c1ccc(N2CCCC2)cc1N/N=C1\CN2CCC1CC2	0	0	0	0	0	0	-
COC(=O)C1=C(c2c(C)noc2C)C[C@@H]2CC[C@H]1N2C(=O)NCc1ccc(C(F)(F)F)cc1	0	24.2	0	0	0	0	-
COc1cccc(NP(=O)(Oc2ccccc2Cl)Oc2ccccc2Cl)c1	0	0	0	0	0	0	-
CC[C@H](C)[C@@H]1O[C@@]2(C=CC1C)CC1C[C@@H](CC=C(C)C(O[C@H]3CC(OC)C(O[C@H]4CC(OC)C(O)C(C)O4)C(C)O3)C(C)C=CC=C3CO[C@@H]4C(O)C(C)=C[C@@H](C(=O)O1)[C@]34O)O2 (stereo not given in full)	0	-	-	0	0	-	-
CC/C(=N\Nc1cccc2ccccc12)c1c(O)[nH]c(=O)[nH]c1=O	0	0	0	0	0	0	-
CCCCN1C(=O)/C(=C/c2ccc(N(C)C)cc2)C(=O)N(Cc2ccco2)C1=O	0	0	0	35.7	0	0	0
CCC(C)n1c(O)c(C=NCC2CCCO2)c(=O)[nH]c1=S (stereo not given)	0	0	50.9	0	0	0	-	PAFAH2 confirm=38.2
O=C(CCC(=O)N1CC2C[C@@H](C1)Cn1c2cccc1=O)NCCc1ccccc1	0	0	0	0	0	0	-
Cc1cccc(N2C(=O)NC(=O)/C(=C/c3cc4c(cc3[N+](=O)[O-])OCO4)C2=O)c1	0	0	0	42.1	0	0	0
SMILES	LYPLA2 inh	PAFAH1B2 inh	PAFAH2 inh	pPAFAH inh	LYPLA1 inh	PAFAH1B3 inh	pPAFAH confirm	others
CC12CCC(=O)C=C1CCC1C2CCC2(C)C(O)CCC12 (stereo not given)	0	0	34.4	0	0	0	-	PAFAH2 confirm=0
Cc1ccc(S(=O)(=O)CC(=O)c2cc(C)c(OC(=O)N(C)C)c(C)c2)cc1	0	0	0	0	0	0	-
Cc1cc(C(=O)CS(=O)(=O)c2ccccc2)cc(C)c1OC(=O)N(C)C	0	0	0	37.7	0	0	0
CCC(C)n1c(O)c(C=NCCc2ccccc2)c(=O)[nH]c1=S (stereo not given)	0	0	47.0	0	0	0	-	PAFAH2 confirm=44.7
CCCCCCn1c(=O)c(C(=O)Nc2cnccn2)c(O)c2ccccc21	0	0	0	0	0	0	-
NC(=O)Nc1ccc(C(=O)OCC(=O)Nc2ccc(Cl)cc2C(=O)c2ccccc2)cc1	0	0	70.0	0	0	0	-	PAFAH2 confirm=51.5
CN1CCC(c2c[nH]c3ccccc23)C1 (stereo not given)	0	0	0	44.0	0	0	0
Cc1cccc(N2C(=O)NC(=O)/C(=C\c3cc(C)n(-c4sc5c(c4C#N)CCCC5)c3C)C2=O)c1C	0	0	32.8	0	0	0	-	PAFAH2 confirm=0
O=C(COc1ccccc1)N1CCN(C/C=C/c2ccccc2)CC1	0	0	0	0	0	0	-
CC(C)c1ccc(-n2c(O)c(/C=N/NC(=O)c3ccncc3)c(=O)[nH]c2=O)cc1	0	0	0	0	0	0	-
CN(C)[C@@H]1C(=O)C(C(N)=O)=C(O)[C@@]2(O)C(=O)C3=C(O)c4c(O)cccc4[C@@](C)(O)C3[C@H](O)C12 (stereo not given in full)	0	30.6!	46.8!	63.7	0	25.6!	0
CCN(CC)C(=O)c1ccc2c(c1)C1C(Cl)C(Sc3ccccc3[N+](=O)[O-])CC1C(C(=O)O)N2 (stereo not given)	0	32.5	53.2	68.2	0	25.9	35.6
CC(C)c1ccc(-n2c(O)c(/C=N/NC(=O)c3ccccc3O)c(=O)[nH]c2=S)cc1	0	0	0	46.8	0	0	45.4
Nc1ccc2ccc3cccc[n+]3c2c1	0	0	0	0	0	0	-
O=C(N/N=C1/CN2CCC1CC2)c1cc2ccccc2cc1O	0	0	0	39.6	0	0	0
CCC(C)n1c(O)c(/C=N/NC(=O)c2ccncc2)c(=O)[nH]c1=S (stereo not given)	0	0	57.9	0	0	0	-	PAFAH2 confirm=61.8
O=c1[nH]c(=S)n(-c2ccccc2F)c(O)c1C=NCc1ccco1	0	0	0	0	0	0	-
CCOP(=O)(Cc1cc(C(C)=O)c(C)o1)OCC	0	0	0	0	0	0	-
CCC(C)n1c(O)c(C=NCCN2CCOCC2)c(=O)[nH]c1=S (stereo not given)	0	0	0	0	0	0	-
COc1ccc(/C=N/N=C(/N)N[N+](=O)[O-])c(OC)c1	0	0	0	0	0	0	-
C[N+](C)(C)CC(=O)Nc1ccc(Cl)cc1C(=O)c1ccccc1	0	0	0	0	0	0	-

Source: PubChem BioAssay
